In PubChem BioAssay (NCATS):
Inconclusive results are not listed. The source made the active and inactive calls. Unless noted, the call rests on the fitted dose curve; in most records, active means well fitted curve in the direction sought with a large enough effect; inconclusive means small, poorly fitted or top-dose-only effect, or another doubt; inactive means no such curve, though single readings can be large; an effect the other way counts as inactive or inconclusive.

Legend:
[1] = biological target: Cytochrome P450 3A4 (Homo sapiens) (UniProt P08684); experiment: qHTS Assay for Activators of Cytochrome P450 3A4 (AID 885); further: nearly all actives have a fitted effect of over 65% in size
How it was run: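 Quantitative HTS format: compounds preincubated with 20nM human CYP3A4 and Luciferin-PPXE substrate at KM, reaction started by NADPH regeneration, stopped after 60 min, luciferase luminescence read 20 min later.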

[2] = Confirmation and Secondary Assay for Modulators of Hemoglobin Beta Chain Splicing at IVS2 654 locus (AID 910);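 further: per-well total GFP intensity by laser scanning cytometry after 2-day treatment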;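 further: potency means the concentration at half of the fitted maximal effect; potency of activators that raise GFP signal by restoring correct splicing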
How it was run: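 HeLa cells stably carrying EGFP interrupted by mutant beta-globin IVS2-654 intron (CMV-driven) were treated with compound for 2 days at 37C; corrected splicing was scored as total peak GFP intensity per well (488 nm excitation, 500-520 nm emission).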

[3] = Confirmation and Secondary Assay for Modulators of Hemoglobin Beta Chain Splicing at IVS2 705 locus (AID 930);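 further: HeLa cells stably expressing the EGFP-705 splicing reporter; GFP fluorescence per well restored by corrected splicing of the IVS2-705 intron in EGFP; % of control where 0% means no effect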
How it was run: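 Fluorescence gain (488 nm laser, 500-520 nm PMT) reflects restored correct splicing of a mutant IVS2-705 intron inside EGFP in stably transfected HeLa cells after 2-day compound treatment.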

[4] = qHTS Assay for Lipid Storage Modulators (AID 1519; calls by dose curve); settings: Drosophila S3 cells, BODIPY lipid droplet/cell ratio, laser cytometry, cells loaded with oleic acid; for activity change, negative = inhibition: at 57.5 µM (top of the series)
How it was run: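 Cells seeded at 5,000 per well were treated with compounds over a concentration series and loaded with oleic acid (400 uM, as added). Lipid droplet fluorescence (488 nm excitation, 500-530 nm channel) was read by laser-scanning cytometry and normalized to 20 uM Triacsin C.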

[5] = biological target: Rap guanine nucleotide exchange factor 3 (Homo sapiens) (UniProt O95398); experiment: Confirmatory qHTS for agonist of cAMP-regulated guanine nucleotide exchange factor 3 (EPAC1) (AID 1645881);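 further: EPAC1 catalysed release of BODIPY-GDP from Rap1B seen as fluorescence loss; 100% = effect of cAMP agonist control; nearly all actives have a fitted effect of over 75% in size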
[6] = biological target: Rap guanine nucleotide exchange factor 4 (Homo sapiens) (UniProt Q8WZA2); experiment: Confirmatory qHTS for agonist of cAMP-regulated guanine nucleotide exchange factor 4 (EPAC2) (AID 1645884);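 further: nucleotide exchange releases bodipy-GDP from Rap1 and this lowers its fluorescence; on the % scale 0 is the no-effect control and ±100 the full control effect; nearly all actives have a fitted effect of over 65% in size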
[7] = biological target: Lysosomal acid glucosylceramidase (Homo sapiens) (UniProt P04062); experiment: Glucocerebrosidase-p2 (AID 348; in the data active means potency below about 10 µM; further: potency means the concentration at half of the fitted maximal effect); settings: purified GBA, blue fluorogenic substrate, 40 min
How it was run: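 Compounds titrated from 0.6 nM upwards against 0.2 nM enzyme in pH 5.9 citric acid/KH2PO4, taurocholate, tween-20; blue fluorogenic substrate 80 uM, 40 min room temperature, stopped and read Ex 365/Em 440 for AC50.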

[8] = AP1 Signaling Pathway (AID 357; active means well fitted curve in either direction with a large enough effect, not every such curve was filed as active; further: on the % scale 0 is the no-effect control and ±100 the full control effect); settings: ME-180 AP-1-bla reporter, EGF-induced, beta-lactamase ratio, 5 h; at 7.69 µM (top of the series) unless noted
How it was run: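 ME-180 cells with beta-lactamase reporter under AP-1 response element, stimulated with EC50 EGF; compounds tested in titration series, 5 h at 37 °C. CCF4 substrate added 2.5 h at room temperature; 460/530 nm emission ratio gave %activity and AC50.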

[9] = biological target: Cytochrome P450 1A2 (Homo sapiens) (UniProt P05177); experiment: p450-cyp1a2 (AID 410; calls by dose curve; further: potency means the concentration at half of the fitted maximal effect)
How it was run: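 Inhibition was calculated relative to 57 uM furafylline (full inhibition). The reaction used human CYP1A2 at 20nM with Luciferin-ME at its Km, 100uM, driven by an NADPH-regenerating system for 60 min at room temperature.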

[10] = NFAT Signaling Pathway (AID 444; active means well fitted curve in either direction with a large enough effect, not every such curve was filed as active;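 further: carbachol stimulus at about its EC50 of 1 µM final; on the % scale 0 is the no-effect control and ±100 the full control effect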); settings: Jurkat NFAT-bla M1, carbachol, beta-lactamase ratio, 5 h; at 7.69 µM (top of the series) unless noted
How it was run: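 Jurkat cells carrying an NFAT-driven β-lactamase reporter and co-transfected muscarinic M1 receptor were treated with compound plus carbachol (1 uM final, an EC50 level) for 5 h at 37 °C. CCF4 loading followed for 1 h at RT; 460/530 nm ratio gave %activity.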

[11] = Stat Signaling Pathway (AID 446; active means well fitted curve in either direction with a large enough effect, not every such curve was filed as active;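 further: ME-180 cervical cancer cells given 40 pM IL-6 alongside compound; SIE-controlled beta-lactamase reporter measured as 460/530 nm FRET emission ratio; on the % scale 0 is the no-effect control and ±100 the full control effect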); settings: ME-180 (cervical carcinoma) SIE beta-lactamase reporter, IL-6 stimulated, 5 h; at 7.69 µM (top of the series) unless noted
How it was run: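 IL-6/STAT signaling read in ME-180 cells via an SIE beta-lactamase reporter. Stimulus was 40 pM IL-6 (its AC50) for 5 hrs, so both activation and inhibition register.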

[12] = biological target: Glucocorticoid receptor (Homo sapiens) (UniProt P04150); experiment: GR-GFP Redistribution (AID 450;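 active means compounds whose dose series gives a full or clear partial fitted curve of increased nuclear translocation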; further: potency means the concentration at half of the fitted maximal effect); settings: U2OS GR-GFP nuclear translocation, laser cytometry, 2 h
[13] = biological target: Glucocorticoid receptor (Homo sapiens) (UniProt P04150); experiment: GR-EFC Redistribution (AID 451; calls by dose curve; further: potency means the concentration at half of the fitted maximal effect); settings: CHO-K1 GR-EFC translocation, beta-gal luminescence, 2 h
How it was run: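 CHO-K1 cells stably expressing nuclear-localized β-gal enzyme acceptor and GR fused C-terminally to the enzyme donor fragment; ligand-driven nuclear translocation restores β-gal by complementation. Compounds titrated up to 46 uM final, 2 h at 37 °C; luminescence read.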

[14] = biological target: Mitogen-activated protein kinase 10 (Mus musculus) (UniProt Q61831); experiment: JNK3 AlphaScreen Assay (AID 530; active means well fitted curve in either direction with a large enough effect, not every such curve was filed as active;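 further: kinase came from lysate of stimulated human HepG2 cells; signal reports phosphorylation of biotinylated GST-cJun 1-79 at Ser73 with 10 µM ATP; on the % scale 0 is the no-effect control and ±100 the full control effect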)
How it was run: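 JNK3 came from HepG2 lysates pre-activated with IL-1beta and TNF-alpha and phosphorylated biotinylated GST-cJun (1-79) at 10 uM ATP, pH 7.6, room temperature. Compounds were titrated. AlphaScreen signal used anti-phospho-cJun (Ser73) antibody.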

[15] = biological target: 3',5'-cyclic-AMP phosphodiesterase 4B (Homo sapiens) (UniProt Q07343); experiment: qHTS Assay for Inhibitors of PDE-IV (AID 607; active means well fitted activation curve with a large enough effect in the main read-out, with a control signal flat, not every such curve was filed as active; further: % of control where 0% means no effect)
How it was run: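 Live HEK293 cells with a modified cyclic nucleotide-gated (CNG) channel report intracellular cAMP via membrane-potential dye fluorescence (ex 535/em 590 nm). Endogenous PDE-IV was targeted. Compounds were tested at up to 22.9 uM final; RO 20-1724 100 uM served as control.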

[16] = biological target: Cytochrome P450 3A4 (Homo sapiens) (UniProt P08684); experiment: qHTS Assay for Inhibitors and Substrates of Cytochrome P450 3A4 (AID 884); further: potency means the concentration at half of the fitted maximal effect; nearly all actives have a fitted effect of over 50% in size
How it was run: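 20 nM human CYP3A4 with 25 uM Luciferin-PPXE (at KM) in 200 mM KPO4, preincubated 10 min with compound; NADPH regeneration started a 60 min RT reaction. Luciferin detected by luminescence, normalized to 57 uM ketoconazole as full inhibition.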

[17] = biological target: Dual specificity protein kinase CLK4 (Homo sapiens) (UniProt Q9HAZ1); experiment: qHTS Assay for Inhibitors of CDC-like Kinase 4 (Kinase-Glo Assay) (AID 1770); further: on the % scale 0 is the no-effect control and ±100 the full control effect; nearly all actives have a fitted effect of over 65% in size
How it was run: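 Readout: Kinase-Glo luminescence from ATP left after a 4.5 h room-temperature reaction of 25 nM Clk4 with 100 uM RS peptide and 1 uM ATP (final). Buffer: 25 mM Tris pH 7.5, 10 mM MgCl2.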

[18] = biological target: Dual specificity protein kinase CLK4 (Homo sapiens) (UniProt Q9HAZ1); experiment: qHTS Assay for Inhibitors of CDC-like Kinase 4 (ADP-Glo Assay) (AID 1771); further: on the % scale 0 is the no-effect control and ±100 the full control effect; nearly all actives have a fitted effect of over 70% in size
How it was run: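 Kinase reaction: Clk4 at 25 nM, RS repeat peptide substrate at 100 uM, ATP at 1 uM, 1 hr, room temperature. Product ADP detected as luciferase signal via ADP-Glo.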

[19] = biological target: Dual specificity protein kinase CLK4 (Homo sapiens) (UniProt Q9HAZ1); experiment: qHTS Assay for Inhibitors of CDC-like Kinase 4 (ADP-FP Assay) (AID 1795);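 further: recombinant human CLK4 phosphorylating RS repeat peptide at 1 µM ATP; on the % scale 0 is the no-effect control and ±100 the full control effect; nearly all actives have a fitted effect of over 60% in size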
How it was run: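 FP readout: Orange Transcreener ADP2 tracer (4 nM) plus ADP antibody, read after 30 min at room temperature. Kinase step: 6.25 nM Clk4, 100 uM RS peptide, 1 uM ATP, pH 7.5, 1 h.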

[20] = biological target: Ubiquitin carboxyl-terminal hydrolase 1 (Homo sapiens) (UniProt O94782); experiment: Inhibitors of USP1/UAF1: Pilot qHTS (AID 504865);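 further: rhodamine fluorescence freed from ubiquitin-rhodamine substrate followed over time; top concentration of the series differs between compounds; on the % scale 0 is the no-effect control and ±100 the full control effect; nearly all actives have a fitted effect of over 35% in size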
How it was run: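 1nM USP1/UAF1 + cpd, 15 min RT; start w/ Ub-Rho 150nM final; kinetic FL 480/540 nm, 6 reads q60 s. Buffer 50mM HEPES pH 7.8, 0.5mM EDTA, 1mM TCEP, 0.01% Tween-20, 0.1 mg/ml BSA.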

[21] = measured here: cell count channel max response
[22] = measured here: lipid channel max response

Chain of Dual specificity protein kinase CLK4 (Homo sapiens) (Q9HAZ1 whole entry, looked up): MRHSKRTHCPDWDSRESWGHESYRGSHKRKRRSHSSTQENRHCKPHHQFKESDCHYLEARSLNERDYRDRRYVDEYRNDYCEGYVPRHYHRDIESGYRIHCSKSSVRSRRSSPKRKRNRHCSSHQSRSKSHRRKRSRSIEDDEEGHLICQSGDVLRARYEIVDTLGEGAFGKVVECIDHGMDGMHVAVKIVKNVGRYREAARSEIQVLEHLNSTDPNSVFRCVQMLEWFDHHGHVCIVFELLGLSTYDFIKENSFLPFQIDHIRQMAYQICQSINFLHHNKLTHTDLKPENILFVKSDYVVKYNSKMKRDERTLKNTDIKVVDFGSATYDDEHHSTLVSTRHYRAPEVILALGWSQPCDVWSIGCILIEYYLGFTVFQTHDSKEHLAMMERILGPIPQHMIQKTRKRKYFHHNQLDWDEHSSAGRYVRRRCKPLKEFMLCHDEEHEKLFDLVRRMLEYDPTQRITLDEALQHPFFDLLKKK
Chain of Cytochrome P450 3A4 (Homo sapiens) (P08684 whole entry, looked up): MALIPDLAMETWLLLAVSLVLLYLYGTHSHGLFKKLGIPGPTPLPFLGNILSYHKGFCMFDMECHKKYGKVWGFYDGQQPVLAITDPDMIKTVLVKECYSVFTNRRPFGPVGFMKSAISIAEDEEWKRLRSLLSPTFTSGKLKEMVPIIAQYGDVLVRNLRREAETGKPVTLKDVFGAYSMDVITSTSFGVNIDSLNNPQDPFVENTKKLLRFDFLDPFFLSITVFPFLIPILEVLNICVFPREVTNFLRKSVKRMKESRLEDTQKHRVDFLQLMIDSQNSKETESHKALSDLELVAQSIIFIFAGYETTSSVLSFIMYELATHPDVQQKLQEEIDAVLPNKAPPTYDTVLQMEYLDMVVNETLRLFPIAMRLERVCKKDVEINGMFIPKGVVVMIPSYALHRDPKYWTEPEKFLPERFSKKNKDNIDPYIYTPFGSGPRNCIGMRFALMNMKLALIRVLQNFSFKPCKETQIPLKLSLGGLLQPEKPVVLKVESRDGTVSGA
Chain of Rap guanine nucleotide exchange factor 3 (Homo sapiens) (O95398 whole entry, looked up): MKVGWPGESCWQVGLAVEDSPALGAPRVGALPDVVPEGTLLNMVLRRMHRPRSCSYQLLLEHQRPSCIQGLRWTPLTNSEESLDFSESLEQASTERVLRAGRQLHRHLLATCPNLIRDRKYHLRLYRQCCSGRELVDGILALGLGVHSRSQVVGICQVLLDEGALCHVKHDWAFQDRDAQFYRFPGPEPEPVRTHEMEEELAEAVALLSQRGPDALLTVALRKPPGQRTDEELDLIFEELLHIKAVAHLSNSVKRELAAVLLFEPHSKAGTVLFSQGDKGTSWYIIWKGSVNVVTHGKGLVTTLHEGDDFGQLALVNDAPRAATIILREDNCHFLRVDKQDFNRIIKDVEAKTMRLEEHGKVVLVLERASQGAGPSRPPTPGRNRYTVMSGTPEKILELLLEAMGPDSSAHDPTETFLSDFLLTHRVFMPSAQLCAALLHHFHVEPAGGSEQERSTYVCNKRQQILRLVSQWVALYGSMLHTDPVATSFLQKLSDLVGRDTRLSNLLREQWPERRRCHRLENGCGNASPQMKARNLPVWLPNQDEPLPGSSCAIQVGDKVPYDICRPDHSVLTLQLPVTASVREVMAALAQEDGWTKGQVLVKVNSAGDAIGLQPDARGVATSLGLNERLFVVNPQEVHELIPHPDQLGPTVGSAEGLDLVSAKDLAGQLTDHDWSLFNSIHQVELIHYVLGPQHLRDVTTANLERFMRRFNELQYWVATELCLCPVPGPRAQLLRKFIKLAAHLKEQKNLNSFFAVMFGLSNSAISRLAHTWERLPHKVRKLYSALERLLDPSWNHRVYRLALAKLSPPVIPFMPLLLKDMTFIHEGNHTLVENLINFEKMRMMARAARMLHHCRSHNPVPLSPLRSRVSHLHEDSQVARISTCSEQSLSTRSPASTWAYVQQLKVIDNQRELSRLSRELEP
Chain of Rap guanine nucleotide exchange factor 4 (Homo sapiens) (Q8WZA2 whole entry, looked up): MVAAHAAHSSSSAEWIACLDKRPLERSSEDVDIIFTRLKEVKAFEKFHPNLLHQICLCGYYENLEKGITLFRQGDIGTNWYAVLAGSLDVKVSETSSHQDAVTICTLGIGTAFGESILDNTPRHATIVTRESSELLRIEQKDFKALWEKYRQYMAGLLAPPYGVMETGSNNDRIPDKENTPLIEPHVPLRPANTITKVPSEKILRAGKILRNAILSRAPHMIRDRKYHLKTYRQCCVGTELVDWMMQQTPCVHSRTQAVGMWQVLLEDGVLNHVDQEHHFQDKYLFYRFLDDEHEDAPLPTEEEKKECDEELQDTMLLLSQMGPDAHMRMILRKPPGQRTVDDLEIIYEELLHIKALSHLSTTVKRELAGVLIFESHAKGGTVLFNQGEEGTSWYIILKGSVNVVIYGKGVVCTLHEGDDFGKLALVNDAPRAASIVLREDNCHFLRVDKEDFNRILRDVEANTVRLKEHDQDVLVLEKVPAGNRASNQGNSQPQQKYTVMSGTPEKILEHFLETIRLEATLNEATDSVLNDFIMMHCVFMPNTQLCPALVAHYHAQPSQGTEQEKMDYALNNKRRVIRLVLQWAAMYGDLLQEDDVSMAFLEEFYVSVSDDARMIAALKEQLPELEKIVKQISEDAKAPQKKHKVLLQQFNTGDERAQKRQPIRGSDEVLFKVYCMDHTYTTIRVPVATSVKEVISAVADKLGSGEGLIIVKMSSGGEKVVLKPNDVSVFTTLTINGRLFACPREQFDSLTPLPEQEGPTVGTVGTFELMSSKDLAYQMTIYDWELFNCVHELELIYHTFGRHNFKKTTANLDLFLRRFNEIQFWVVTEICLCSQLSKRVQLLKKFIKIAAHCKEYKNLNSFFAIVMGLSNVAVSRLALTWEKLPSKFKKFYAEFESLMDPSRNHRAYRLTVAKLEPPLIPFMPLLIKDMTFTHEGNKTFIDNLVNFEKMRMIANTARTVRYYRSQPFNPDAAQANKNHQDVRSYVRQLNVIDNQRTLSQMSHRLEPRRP
Chain of Glucocorticoid receptor (Homo sapiens) (P04150 whole entry, looked up, the tested form may be a part): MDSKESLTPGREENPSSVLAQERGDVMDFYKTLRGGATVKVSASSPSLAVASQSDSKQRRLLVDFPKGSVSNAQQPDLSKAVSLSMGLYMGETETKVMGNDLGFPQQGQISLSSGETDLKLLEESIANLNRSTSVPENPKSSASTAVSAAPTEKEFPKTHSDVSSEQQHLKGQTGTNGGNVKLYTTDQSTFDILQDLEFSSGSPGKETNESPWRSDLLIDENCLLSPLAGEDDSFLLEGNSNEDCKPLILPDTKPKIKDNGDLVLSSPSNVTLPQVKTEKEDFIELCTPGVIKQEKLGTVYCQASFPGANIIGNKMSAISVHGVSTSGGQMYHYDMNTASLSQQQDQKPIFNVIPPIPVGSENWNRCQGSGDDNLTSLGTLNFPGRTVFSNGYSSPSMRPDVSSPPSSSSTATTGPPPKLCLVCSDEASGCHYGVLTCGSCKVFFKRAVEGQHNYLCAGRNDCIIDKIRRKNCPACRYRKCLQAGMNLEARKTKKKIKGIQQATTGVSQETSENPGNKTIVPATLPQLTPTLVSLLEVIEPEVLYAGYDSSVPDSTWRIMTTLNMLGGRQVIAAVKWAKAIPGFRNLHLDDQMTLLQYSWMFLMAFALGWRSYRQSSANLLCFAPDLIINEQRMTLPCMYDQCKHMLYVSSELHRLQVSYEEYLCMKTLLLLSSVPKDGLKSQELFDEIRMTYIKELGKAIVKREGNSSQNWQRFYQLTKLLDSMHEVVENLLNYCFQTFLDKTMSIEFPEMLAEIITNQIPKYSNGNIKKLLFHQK
Chain of Cytochrome P450 1A2 (Homo sapiens) (P05177 whole entry, looked up): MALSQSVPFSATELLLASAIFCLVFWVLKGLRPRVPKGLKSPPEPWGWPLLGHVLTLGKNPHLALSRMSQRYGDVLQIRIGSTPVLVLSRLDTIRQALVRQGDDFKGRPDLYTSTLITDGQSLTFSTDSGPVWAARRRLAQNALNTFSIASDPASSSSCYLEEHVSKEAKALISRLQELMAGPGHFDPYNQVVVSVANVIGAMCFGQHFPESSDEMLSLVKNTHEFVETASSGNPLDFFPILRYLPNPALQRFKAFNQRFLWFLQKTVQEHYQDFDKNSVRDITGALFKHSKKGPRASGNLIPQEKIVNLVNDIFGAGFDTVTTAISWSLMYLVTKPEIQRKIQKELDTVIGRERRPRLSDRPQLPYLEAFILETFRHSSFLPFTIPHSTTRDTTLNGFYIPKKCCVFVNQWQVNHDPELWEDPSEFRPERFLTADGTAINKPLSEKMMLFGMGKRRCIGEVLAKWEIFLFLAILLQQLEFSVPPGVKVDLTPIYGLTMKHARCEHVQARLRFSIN
Chain of Lysosomal acid glucosylceramidase (Homo sapiens) (P04062 whole entry, looked up): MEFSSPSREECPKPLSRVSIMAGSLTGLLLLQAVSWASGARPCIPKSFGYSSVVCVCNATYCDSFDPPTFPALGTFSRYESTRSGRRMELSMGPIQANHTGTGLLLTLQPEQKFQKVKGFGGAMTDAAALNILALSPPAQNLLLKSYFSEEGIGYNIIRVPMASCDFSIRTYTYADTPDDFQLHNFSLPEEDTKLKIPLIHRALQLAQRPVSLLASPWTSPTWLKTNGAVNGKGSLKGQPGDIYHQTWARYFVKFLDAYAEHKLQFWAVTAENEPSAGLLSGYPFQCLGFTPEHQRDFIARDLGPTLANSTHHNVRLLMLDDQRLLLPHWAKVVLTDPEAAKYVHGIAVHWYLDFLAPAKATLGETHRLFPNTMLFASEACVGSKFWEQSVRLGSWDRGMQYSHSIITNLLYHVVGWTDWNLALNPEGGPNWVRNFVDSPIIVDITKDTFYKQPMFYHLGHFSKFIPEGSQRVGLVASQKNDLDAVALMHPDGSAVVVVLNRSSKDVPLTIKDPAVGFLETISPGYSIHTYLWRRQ

COc1cc(-c2coc3cc(OCc4ccccc4)c(OC)c(O)c3c2=O)cc(O)c1OC
Potency [1]: inactive
Potency [2]: inactive
outcome [3]: inactive
activity change, negative = inhibition [4]: -4.72% (inactive)
max response [4, 21]: -3.67%
max response [4, 22]: -4.66%
Potency [5]: inactive
Potency [6]: inactive

COCCn1c(=O)c(CCc2ccccc2)nc2cnc(Oc3ccc(OC)cc3)nc21
Potency [7]: > 11.4 µM (inactive)
activity change, negative = inhibition [8]: -14.8% (inactive)
Potency [9]: 15.8 µM (active)
activity change, negative = inhibition [10]: 2.36% (inactive)
activity, negative = inhibition [11]: -17% (inactive)
Potency [12]: > 9.22 µM (inactive)
Potency [13]: > 46 µM (inactive)
Potency [14]: inactive
Potency [15]: inactive
Potency [16]: 3.16 µM (active)
Potency [1]: inactive
activity change, negative = inhibition [4]: -2.61% (inactive)
max response [4, 21]: 5.1%
max response [4, 22]: 2.19%
Potency [17]: inactive
Potency [18]: inactive
Potency [19]: inactive
Potency [20]: inactive

CCCC1O[C@@H]2C[C@H]3[C@@H]4CCC5=CC(=O)C=C[C@]5(C)C4[C@@H](O)C[C@]3(C)[C@]2(C(=O)CO)O1 (some centres undefined)
activity change, negative = inhibition [4]: 0.423% (inactive)
max response [4, 21]: -19.9%
max response [4, 22]: -19.5%

CN1CCc2c(cc(O)c(O)c2Cl)C(c2cccc(Cl)c2)C1 (centres undefined)
activity change, negative = inhibition [4]: -5.99% (inactive)
max response [4, 21]: 26.1%
max response [4, 22]: 9.27%

COc1cc(O)c(C(=O)/C=C/c2ccc(OC)c(O)c2)c(OC)c1
Potency [16]: 6.31 µM (active)
Potency [1]: inactive
Potency [2]: inactive
activity change, negative = inhibition [4]: -24.7% (inactive)
max response [4, 21]: -3.92%
max response [4, 22]: -25.6%
Potency [5]: inactive

COc1ccc2c(c1OC)C(=O)OC2C1c2c(cc3c(c2OC)OCO3)CCN1C (centres undefined)
activity change, negative = inhibition [8]: 11.6% [at 17.2 µM] (inactive)
activity change, negative = inhibition [10]: -3.27% [at 17.2 µM] (inactive)
activity, negative = inhibition [11]: 9.27% [at 17.2 µM] (inactive)
Potency [12]: > 20.6 µM (inactive)
activity change, negative = inhibition [4]: 0.209% (inactive)
max response [4, 21]: -33.3%
max response [4, 22]: -33.7%

Nc1ncnc2c1nc(Br)n2C1O[C@H]2COP(=O)(O)O[C@@H]2C1O (some centres undefined)
activity change, negative = inhibition [4]: 0.429% (inactive)
max response [4, 21]: 27.3%
max response [4, 22]: 29.9%

CC#C[C@]1(O)CC[C@H]2C3CCC4=CC(=O)CCC4=C3[C@@H](c3ccc(N(C)C)cc3)C[C@@]21C (some centres undefined)
activity change, negative = inhibition [4]: 0.852% (inactive)
max response [4, 21]: -13.1%
max response [4, 22]: -13.3%

CC1(C)[C@@H](O)CC[C@]2(C)C3C(=O)C=C4C5C[C@@](C)(C(=O)O)CC[C@]5(C)CC[C@@]4(C)[C@]3(C)CC[C@@H]12 (some centres undefined)
Potency [1]: inactive
activity change, negative = inhibition [4]: 2.84% (inactive)
max response [4, 21]: 8.09%
max response [4, 22]: 11.1%
Potency [5]: inactive
Potency [6]: inactive

CN(C)CCCO[C@H]1C([C@H](O)CO)O[C@@H]2OC(C)(C)O[C@@H]21 (some centres undefined)
activity change, negative = inhibition [4]: 1.15% (inactive)
max response [4, 21]: 19.8%
max response [4, 22]: 24%

O=C1C=CC2=C3c4cc(O)c(O)cc4CC3(O)COC2=C1O (centres undefined)
Potency [16]: 31.6 µM (active)
Potency [2]: inactive
outcome [3]: inactive
activity change, negative = inhibition [4]: 6.15% (inactive)
max response [4, 21]: 11.8%
max response [4, 22]: 21%
Potency [5]: inactive
Potency [6]: inactive

COC(=O)c1c(C)c2c(c(C)c1O)OC(=O)c1c(C)c(Cl)c(O)c(Cl)c1O2
Potency [1]: inactive
Potency [2]: inactive
outcome [3]: inactive
activity change, negative = inhibition [4]: 9.5% (inactive)
max response [4, 21]: -4.72%
max response [4, 22]: 1.33%
Potency [5]: inactive
Potency [6]: inactive

COC(=O)[C@@H]1C2CC3c4[nH]c5cc(OC)ccc5c4CCN3CC2C[C@H](OC(=O)c2cc(OC)c(OC)c(OC)c2)C1OC (some centres undefined)
Potency [1]: inactive
Potency [2]: 15.8 µM (active)
activity change, negative = inhibition [4]: -8.88% (inactive)
max response [4, 21]: 3.77%
max response [4, 22]: -5.55%
Potency [5]: inactive
Potency [6]: inactive
